Screening data: PubChem, National Center for Advancing Translational Sciences (NCATS)
The list is not random: actives were taken first. Their share in the collection is about 1.4%.
PINK1 expr mod: PINK1 expression modulation; AID 624263; Potency, µM (doses to about 76.6 µM), for inactives: at the highest dose activation (PINK1 increase), usual class: activators; PINK1 immunofluorescence, high-content cytometry, 24 h; 0.2% of 410,000 active; active = well fitted activation curve with a large enough effect; inconclusive = small, poorly fitted or top-dose-only effect; cell line not stated here; also: potency is read from the fitted curve at half-maximal effect; % of control where 0% means no effect; nearly all actives have a fitted effect of over 65% in size
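Readout is PINK1 immunofluorescence, quantified alongside mitochondrial, cell and nuclear markers by laser-scanning microplate cytometry. Cells from a stable line were exposed to compound titrations (5 concentrations) for 24 hours, with CCCP controls.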
CCT modulator: changes cytosolic chaperonin activity | purified chaperonin ATPase assay, HTRF ADP detection, 30 min | activity change, % (concentration not given with the values), hits read low | 0.3% of 360,000 active | AID 651819; in the data active = activity change below about -30%; also: % is scaled to controls: 0 for no effect and ±100 for the full control effect
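We incubate TRiC, 40 or 20 nM final, with library compounds at 76 uM and 10 uM ATP for 30 min at 37 °C. ADP formed is detected with Transcreener HTRF reagents after 30 min at room temperature.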
Mm-Cpn inhibitor: blocks the Methanococcus maripaludis chaperonin Mm-Cpn. purified Mm-Cpn ATPase, ADP Transcreener TR-FRET. 0.031% of 330,000 active. Potency, µM (doses to about 76.9 µM), without a hit: top-dose activity, negative = inhibition, actives largely listed as inhibitors; also: potency is read from the fitted curve at half-maximal effect; % is scaled to controls: 0 for no effect and ±100 for the full control effect; nearly all actives have a fitted effect of over 80% in size
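Purified archaeal Mm-CPN (25nM final) preincubated 10 min at 37degC with compound, then 10uM ATP for 30 min at 37degC; ADP measured by HTRF Transcreener TR-FRET; buffer 30 mM TRIS pH 7.4, 100mM KCl, 5mM MgCl2, 1mM DTT.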
p53 reactivation: mutant p53 re-activation in reporter cells; H1299 p53-A138V BP100-luciferase reporter, luminescence, 24 h; Potency, µM (titrated, usually from 92.2 µM), without a hit: top-dose activity change, positive = activation, hits mostly activators; 0.063% of 320,000 active; also: potency is read from the fitted curve at half-maximal effect; % of control where 0% means no effect; nearly all actives have a fitted effect of over 45% in size
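p53-null H1299 cells stably carrying temperature-sensitive p53-A138V and a BP100-luciferase reporter were pinned with compounds (4-point, 1:5 series) and held 24 hrs at 37 deg C. Luminescence was read 10 min after detection reagent.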
12-LOX inh: blocks human arachidonate 12S-lipoxygenase; P18054; Potency, µM (series often up to 108 µM), for inactives: at the highest dose activity change, negative = inhibition, actives largely listed as inhibitors; 1.1% of 580,000 active; purified 12hLO, xylenol orange hydroperoxide absorbance; also: potency is read from the fitted curve at half-maximal effect; % is scaled to controls: 0 for no effect and ±100 for the full control effect
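Purified human 12hLO at 150 nM in 25 mM Hepes, 0.01% Triton X-100, pH 7.0, preincubated 15 min at room temperature with compound. Reaction started with 40 uM arachidonic acid, 30 min at room temperature. Hydroperoxide measured by Fe-xylenol orange, 573/405 nm absorbance ratio.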
S-ASM inh: inhibitors of human secretory acid sphingomyelinase; P17405; AID 504937; 0.006% of 340,000 active; placental ASM, HMU-PC fluorogenic substrate, 60 min; Potency, µM (series often up to 57.5 µM), for inactives: top-dose activity change, negative = inhibition, actives largely listed as inhibitors; also: potency is read from the fitted curve at half-maximal effect
Target sequence (P17405 47-631 limits assumed): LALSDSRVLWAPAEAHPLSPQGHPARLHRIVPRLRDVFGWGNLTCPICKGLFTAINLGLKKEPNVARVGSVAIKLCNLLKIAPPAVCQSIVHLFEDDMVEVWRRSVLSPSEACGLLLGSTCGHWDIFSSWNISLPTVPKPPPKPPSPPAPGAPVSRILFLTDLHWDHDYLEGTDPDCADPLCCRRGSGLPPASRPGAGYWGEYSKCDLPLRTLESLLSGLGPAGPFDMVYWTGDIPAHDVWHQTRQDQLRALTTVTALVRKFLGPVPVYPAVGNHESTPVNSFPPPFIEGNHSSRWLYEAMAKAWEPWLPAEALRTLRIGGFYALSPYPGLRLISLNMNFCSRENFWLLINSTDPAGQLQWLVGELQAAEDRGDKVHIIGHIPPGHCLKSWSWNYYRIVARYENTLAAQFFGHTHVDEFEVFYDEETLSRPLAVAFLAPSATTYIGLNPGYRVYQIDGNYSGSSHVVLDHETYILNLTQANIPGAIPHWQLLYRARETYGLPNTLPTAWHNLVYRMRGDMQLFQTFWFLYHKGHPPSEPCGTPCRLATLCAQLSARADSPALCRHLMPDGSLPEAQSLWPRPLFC
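HMU-PC0 cleavage (9 uM final) by human placental ASM, 60 min at 37 °C following 10 min compound exposure at RT; stopped at pH 10, fluorescence Ex 386/Em 447 nm.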
* marks the source's active call; other numbers are inactive results; i = inactive; u = inconclusive; x = no result shown; ! = not active in a repeat; [ ] = dose if it differs, or a comment. Unless noted, calls follow the shape of the dose curve; as a rule, active = well fitted curve in the direction sought with a large enough effect; inconclusive = small, poorly fitted or top-dose-only effect, or another doubt; inactive = no such curve, though single readings can be large; an effect the other way counts as inactive or inconclusive.

SMILES | PINK1 expr mod | CCT modulator | Mm-Cpn inhibitor | p53 reactivation | 12-LOX inh | S-ASM inh
CCOC(=O)C1CCCCN1Cc1cccc(Oc2ccccc2)c1 (configuration not stated) | 23% | 0 | -2% | x | 14µM* | 0%
C=CCN(CC=C)S(=O)(=O)c1ccc(NC(=S)NC(=O)c2ccco2)cc1 | -1% | -2 | -7% | 5% | u | -4%
O=C(CSc1oc(-c2ccco2)nc1S(=O)(=O)c1ccc(Cl)cc1)NCC1CCCO1 (configuration not stated) | 2%[38.3 µM] | -1 | -2% | -5% | 7.9µM* | -6%
O=C(Oc1ccc(C(=S)N2CCOCC2)cc1)c1cc([N+](=O)[O-])cc([N+](=O)[O-])c1 | 1% | 0 | -3% | -2% | -16% | -2%
CN(C)CCCn1c(=S)[nH]c2sc3c(c2c1=O)CCCC3 | 0% | 3 | 0% | 5% | 14µM* | 78%
CCCCCC1=CCC/C1=N\NC(=O)C(N)=O | x | x | x | x | -20% | x
S=C(NCCCCCCNC(=S)Nc1cccc(Cl)c1)Nc1cccc(Cl)c1 | x | x | x | x | 16µM* | x
Cn1ccnc1CN1CCN(CC2(O)CNCCOC2)CC1 (configuration not stated) | x | x | x | x | 38% | x
COc1ccc(NC(=O)c2cc(-c3ccco3)nc3ccccc23)cc1 | 10% | -1 | x | x | u | -3%
O=C(Nc1nc2ccccc2s1)c1ccc(OCC2CCCO2)cc1 (configuration not stated) | 11% | 2 | -9% | 28µM* | -14% | -17%
CCOc1cc2c(c3c1C(c1ccccc1)N(S(=O)(=O)c1ccc(C)cc1)C3)C(=O)C=CC2=O (configuration not stated) | 2% | 0 | x | x | 1.1µM* | x
Cc1cccc(CSc2nnc(CCNC(=O)OC(C)(C)C)o2)c1 | -1% | 2 | 2% | -4% | 7.9µM* | 2%
O=[N+]([O-])c1ccc(/C=N/Nc2cccc(Cl)c2)cc1 | x | x | x | x | 3.2µM* | x
O=C(Nc1c2c(nn1-c1ccc(Cl)cc1)CS(=O)(=O)C2)c1ccc(Br)cc1 | 32µM* | x | x | x | -33% | x
CCCCc1n[nH]c(=S)n1Cc1ccc(C)cc1 | 0% | 0 | 1% | 2% | u | 3%
Cc1cccc(NC(=O)c2cc(C)nc3ccccc23)n1 | x | x | x | x | 26% | x
Cc1ccc(NC(=O)c2cc(N3C(=O)C=CC3=O)ccc2Cl)cc1C | 12% | 2 | 0% | -31% | 3.5µM* | -2%
CN(C)c1ccc(-c2csc(C(O)(c3ccccc3)C(F)(F)F)n2)cc1 (configuration not stated) | 13% | 0 | x | x | 18µM* | x
Cc1ccn(C(=O)C2CCN(C(=O)c3ccc(F)cc3)CC2)c(=NC2CCCCC2)c1 | x | x | x | x | 0% | x
COC(=O)c1c(NC(=S)Nc2cc(OC)c(Cl)cc2OC)sc2c1CCCCC2 | 1% | 1 | u | -4% | 40µM* | -9%
CC(=O)N1Cc2ccccc2CC2(CCCN(CC3CCNC3)C2)C1 (configuration not stated) | x | x | x | x | 8.9µM* | x
Cc1nc2ccc(NC(=O)c3ccc(N4C(=O)CCC4=O)cc3)cc2s1 | 1% | 2 | -3% | 1% | 460% | -2%
O=C(/C=C/c1ccc(Br)cc1)NC(=O)c1ccccc1O | 20% | -1 | 0% | -2% | 10% | -4%
COc1ccc(Cn2c(-c3ccc(OC)cc3)n[nH]c2=S)cc1 | 0% | -1 | 1% | 2% | 16µM* | -20%
CCOC(=O)c1ccc(NC(=O)C23CCC(C)(C(=O)O2)C3(C)C)cc1 (configuration not stated) | 8%[38.3 µM] | -38* | 0% | u | 0% | -1%
SMILES | PINK1 expr mod | CCT modulator | Mm-Cpn inhibitor | p53 reactivation | 12-LOX inh | S-ASM inh
Cn1cc(SCC(=O)NCCc2ccccc2)c2ccccc21 | 3% | -3 | 2% | -2% | -3% | 0%
COc1ccc2nc(SCC(=O)Nc3cc(C)on3)c(C#N)cc2c1 | 2% | -1 | -2% | 0% | -15% | 35%
COc1ccccc1N1CCN(CC(=O)Nc2nccs2)CC1 | -1% | -3 | u | -3% | 20µM* | 2%
CCC(=O)Nc1ccccc1C(C)(C)C | x | x | x | x | 0% | x
COc1cc(CNc2ccc(N3CCOCC3)cc2)cc(Br)c1OC | 4% | 0 | -6% | 2% | u | -1%
O=C(NC1CC1)c1cccc(NC(=O)c2cc(S(=O)(=O)N3CCOCC3)ccc2Cl)c1 | 2% | -32* | -1% | -5% | 1% | 6%
O=C(c1ccco1)[C@@H]1[C@@H]2C(=O)N(c3ccccc3)C(=O)[C@@H]2C2c3ccccc3C=CN21 (some centres not stated) | 2%[38.3 µM] | -2 | -2% | 25% | u | 6%
CCCCNC(=O)CSc1nnc(Cc2ccc(Cl)c(Cl)c2)c(=O)[nH]1 | -1% | -1 | -1% | -1% | u | 1%
O=C(Nc1c(Cl)cc([N+](=O)[O-])cc1Cl)c1cc(Cl)cc(Cl)c1O | 14µM* | x | x | x | x | x
CCc1cc(C(c2ccc(OC)c(OC)c2)N2CCN(CC)CC2)c(NC(=O)c2ccco2)s1 (configuration not stated) | x | x | x | x | 16µM* | x
CCCC(=O)Nc1nnc(SCC)s1 | 0% | 1 | -2% | 16% | -2% | -2%
O=C(C=C(Sc1ccccc1)Sc1ccccc1)C(F)(F)F | x | x | x | x | 35µM* | x
O=C(NNC(=O)C12CC3CC(CC(C3)C1)C2)c1ccccc1O | 0% | -1 | -1% | -7% | 368% | 1%
Cn1c(=O)c2c([nH]c(=S)n2Cc2ccc(Cl)cc2)n(C)c1=O | 1% | -84* | -9% | 2% | u | -4%
CCOc1ncccc1CNC(=O)c1cc2cc(OC)ccc2nc1C | x | x | x | x | 24% | x
N=c1oc2cc(O)ccc2cc1C(=O)Nc1ccc(F)cc1 | 14µM* | 0 | 0% | 21% | -2% | i
Cc1cc(Nc2ccccc2C)c2c([N+](=O)[O-])cc(C)c(C)c2n1 | x | x | x | x | 7% | x
